Source: PubChem BioAssay (NCATS)
Records with an inconclusive call do not appear. Unless noted, the call rests on the fitted dose curve; in most records, active means well fitted curve in either direction with a large enough effect (not every such curve was filed as active); inconclusive means small, poorly fitted or top-dose-only effect, or another doubt; inactive means flat fitted curve, though single readings scatter.

Key:
[1] = AP1 Signaling Pathway (AID 357); settings: ME-180 AP-1-bla reporter, EGF-induced, beta-lactamase ratio, 5 h; at 17.2 µM (top of the series) unless noted;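 further: ME-180 reporter cells stimulated with EGF at its EC50 level; on the % scale 0 is the no-effect control and ±100 the full control effect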
In short: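 Modulation of EGF-driven AP-1 transcription was assessed with a beta-lactamase reporter in ME-180 cells. Compound and EC50 EGF were co-incubated 5 hours at 37 °C before 2.5-hour CCF4 loading at room temperature and dual-emission reading.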

[2] = NFAT Signaling Pathway (AID 444); settings: Jurkat NFAT-bla M1, carbachol, beta-lactamase ratio, 5 h; at 17.2 µM (top of the series) unless noted;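 further: carbachol stimulus at about its EC50 of 1 µM final; on the % scale 0 is the no-effect control and ±100 the full control effect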
In short: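 Jurkat cells carrying an NFAT-driven β-lactamase reporter and co-transfected muscarinic M1 receptor were treated with compound plus carbachol (1 uM final, an EC50 level) for 5 h at 37 °C. CCF4 loading followed for 1 h at RT; 460/530 nm ratio gave %activity.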

[3] = Stat Signaling Pathway (AID 446); settings: ME-180 SIE beta-lactamase reporter, IL-6 stimulated, 5 h; at 17.2 µM (top of the series) unless noted;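 further: ME-180 cervical cancer cells given 40 pM IL-6 alongside compound; SIE-controlled beta-lactamase reporter measured as 460/530 nm FRET emission ratio; on the % scale 0 is the no-effect control and ±100 the full control effect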
In short: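 Reporter line: ME-180 cervical carcinoma, SIE-beta-lactamase. Treatment: compound with 40 pM IL-6, 5 hrs, 37 C, in low-serum OPTI-MEM with 10 mM HEPES pH 7.3. Detection: 460/530 nm fluorescence.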

[4] = target: Glucocorticoid receptor (Homo sapiens) (UniProt P04150); assay: GR-GFP Redistribution (AID 450;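 active means compounds whose dose series gives a full or clear partial fitted curve of increased nuclear translocation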; further: potency means the concentration at half of the fitted maximal effect)
Chain of Glucocorticoid receptor (Homo sapiens) (P04150 whole entry, looked up): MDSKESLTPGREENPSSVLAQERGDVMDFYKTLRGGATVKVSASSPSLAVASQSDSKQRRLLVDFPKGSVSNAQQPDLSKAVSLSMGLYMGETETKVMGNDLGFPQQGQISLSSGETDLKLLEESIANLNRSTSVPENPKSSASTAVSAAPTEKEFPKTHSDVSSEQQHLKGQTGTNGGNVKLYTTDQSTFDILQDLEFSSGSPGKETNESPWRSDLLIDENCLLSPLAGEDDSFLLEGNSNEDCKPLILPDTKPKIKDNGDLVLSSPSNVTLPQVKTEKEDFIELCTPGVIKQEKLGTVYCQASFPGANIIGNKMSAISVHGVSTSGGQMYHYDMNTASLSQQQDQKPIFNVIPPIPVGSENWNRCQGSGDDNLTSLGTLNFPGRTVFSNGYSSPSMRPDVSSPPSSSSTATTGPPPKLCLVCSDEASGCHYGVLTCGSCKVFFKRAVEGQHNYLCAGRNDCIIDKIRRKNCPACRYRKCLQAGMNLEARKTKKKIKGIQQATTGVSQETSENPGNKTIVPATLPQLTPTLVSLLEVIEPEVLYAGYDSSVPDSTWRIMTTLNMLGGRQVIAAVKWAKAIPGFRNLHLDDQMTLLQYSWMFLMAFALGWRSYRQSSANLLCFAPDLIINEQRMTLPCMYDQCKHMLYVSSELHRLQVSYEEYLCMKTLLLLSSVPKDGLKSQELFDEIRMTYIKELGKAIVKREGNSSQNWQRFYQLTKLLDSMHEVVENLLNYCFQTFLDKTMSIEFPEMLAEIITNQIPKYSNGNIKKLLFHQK

N#Cc1c2c(c(-c3ccco3)[nH]c1=O)CCCC2
inactive: activity change, negative = inhibition [1] -0.634% | activity change, negative = inhibition [2] 10.5% | activity, negative = inhibition [3] -2.06% | Potency [4] > 20.6 µM

O=C(O)C1CC(=O)N(Cc2cccs2)C1 (stereo not given)
inactive: activity change, negative = inhibition [1] -0.708% | activity change, negative = inhibition [2] -5.3% | activity, negative = inhibition [3] 7.75% | Potency [4] > 20.6 µM

NC(=O)C1CCN(C2OC(=O)c3ccccc32)CC1 (stereo not given)
inactive: activity change, negative = inhibition [1] 2.97% | activity change, negative = inhibition [2] 1.22% | activity, negative = inhibition [3] 10.3% | Potency [4] > 20.6 µM

S=C(N=Nc1ccccc1)NNc1ccccc1
inactive: activity change, negative = inhibition [1] 7.8% | activity change, negative = inhibition [2] 14% | activity, negative = inhibition [3] -0.775% | Potency [4] > 20.6 µM

COC(=O)NC(Nc1sc2c(c1C(N)=O)CCCC2)(C(=O)OC)C(F)(F)F (stereo not given)
inactive: activity change, negative = inhibition [1] 2.66% | activity change, negative = inhibition [2] 11.9% | activity, negative = inhibition [3] 5.04% | Potency [4] > 20.6 µM

COC(=O)C1=C(C)N=C2SC(C)C(=O)N2C1c1ccc(C(=O)OC)cc1 (stereo not given)
inactive: activity change, negative = inhibition [1] -9.79% | activity change, negative = inhibition [2] -6.71% | activity, negative = inhibition [3] -11.1% | Potency [4] > 20.6 µM

Cc1nc(SCC(N)=O)[nH]c(=O)c1Cc1ccc(OC(C)C)cc1
inactive: activity change, negative = inhibition [1] 12% | activity change, negative = inhibition [2] 1.93% | activity, negative = inhibition [3] 8.12% | Potency [4] > 20.6 µM

CCCCOC(=O)c1ccc(NC(=O)CSc2nncn2C)cc1
inactive: activity change, negative = inhibition [1] 6.24% | activity change, negative = inhibition [2] 4.69% | activity, negative = inhibition [3] 4.52% | Potency [4] > 20.6 µM

NC(=O)CSc1c[nH]c2ccccc12
inactive: activity change, negative = inhibition [1] 2.78% | activity change, negative = inhibition [2] 0.963% | activity, negative = inhibition [3] -0.854% | Potency [4] > 20.6 µM

Cc1ccccc1N1C(=O)C2ON(c3ccccc3)C(c3cccnc3)C2C1=O (stereo not given)
inactive: activity change, negative = inhibition [1] -2.7% | activity change, negative = inhibition [2] -0.971% | activity, negative = inhibition [3] -4.14% | Potency [4] > 20.6 µM

Nc1nc2n(n1)C(c1cccs1)CC(c1ccc(Br)cc1)N2 (stereo not given)
inactive: activity change, negative = inhibition [1] 0.611% | activity change, negative = inhibition [2] 11% | activity, negative = inhibition [3] 4.42% | Potency [4] > 20.6 µM

CCOc1cc(C2Nc3ccccc3C(=O)N2c2ccccc2OC)ccc1O (stereo not given)
inactive: activity change, negative = inhibition [1] 18.3% | activity change, negative = inhibition [2] 6.73% | activity, negative = inhibition [3] 5.03% | Potency [4] > 20.6 µM

COc1ccc(C2=Nn3c(nnc3-c3ccccc3)SC2)cc1OC
inactive: activity change, negative = inhibition [1] -10.8% | activity change, negative = inhibition [2] -10.8% | activity, negative = inhibition [3] 3.68% | Potency [4] > 20.6 µM

CCc1nnc(NC(=O)c2c(O)c3c([nH]c2=O)CCCC3)s1
inactive: activity change, negative = inhibition [1] -9.97% | activity change, negative = inhibition [2] 15.9% | activity, negative = inhibition [3] 4.12% | Potency [4] > 20.6 µM

Cc1[nH]c2ccc3c(ncn3CCC#N)c2c1C
inactive: activity change, negative = inhibition [1] 0.919% | activity change, negative = inhibition [2] 9.51% | activity, negative = inhibition [3] -5.09% | Potency [4] > 20.6 µM

COc1ccc(OC)c(C2/C(=C(\O)c3ccc4c(c3)OCCO4)C(=O)C(=O)N2CCCN(C)C)c1 (stereo not given)
inactive: activity change, negative = inhibition [1] 4.27% | activity change, negative = inhibition [2] 12.2% | activity, negative = inhibition [3] -7.15% | Potency [4] > 20.6 µM

CCOC(=O)N1CCN(C(=O)c2cn(CC)c3cc(N4CCN(C)CC4)c(F)cc3c2=O)CC1
inactive: activity change, negative = inhibition [1] 8.43% | activity change, negative = inhibition [2] 7.68% | activity, negative = inhibition [3] 0.507% | Potency [4] > 20.6 µM

O=c1[nH]c2cnccc2n1-c1ccccc1
inactive: activity change, negative = inhibition [1] -12.9% | activity change, negative = inhibition [2] -4.82% | activity, negative = inhibition [3] 1.57% | Potency [4] > 20.6 µM

CC1CN(C2CCN(S(=O)(=O)c3ccc4ccccc4c3)CC2)CC(C)O1 (stereo not given)
inactive: activity change, negative = inhibition [1] -3.99% | activity change, negative = inhibition [2] -12.1% | activity, negative = inhibition [3] -8.2% | Potency [4] > 20.6 µM

COc1ccc(/C(O)=C2/C(=O)C(=O)N(CCCN(C)C)C2c2ccccc2)cc1OC (stereo not given)
inactive: activity change, negative = inhibition [1] -9.48% | activity change, negative = inhibition [2] -0.461% | activity, negative = inhibition [3] 8.71% | Potency [4] > 20.6 µM

CCOC(=O)C(C)Oc1nc(Oc2ccccc2)nc(N(C)C)n1 (stereo not given)
inactive: activity change, negative = inhibition [1] -9.94% | activity change, negative = inhibition [2] 11% | activity, negative = inhibition [3] 2.57% | Potency [4] > 20.6 µM

CCCOC(=O)C1[C@H]2C(=O)N(Cc3ccco3)C[C@]23C=C[C@H]1O3 (stereo not given in full)
inactive: activity change, negative = inhibition [1] 0.485% | activity change, negative = inhibition [2] 2.35% | activity, negative = inhibition [3] 4.93% | Potency [4] > 20.6 µM

Cn1c(=O)[nH]c(=O)c2c1nc(Br)n2CCSc1nnnn1-c1ccccc1
inactive: activity change, negative = inhibition [1] -14.1% | activity change, negative = inhibition [2] 1.39% | activity, negative = inhibition [3] -8.23% | Potency [4] > 20.6 µM

Cn1c(=O)c2c(nc(OCc3cccnc3)n2Cc2ccccc2)n(C)c1=O
inactive: activity change, negative = inhibition [1] -9.82% | activity change, negative = inhibition [2] -6.31% | activity, negative = inhibition [3] -1.88% | Potency [4] > 20.6 µM

CC1(C)CC(NC(=O)C23CCC(C)(/C(=N/O)C2)C3(C)C)CC(C)(C)N1 (stereo not given)
inactive: activity change, negative = inhibition [1] 1.22% | activity change, negative = inhibition [2] 10.5% | activity, negative = inhibition [3] 0.446% | Potency [4] > 20.6 µM
